Source: PubChem BioAssay (NCATS)
Records with an inconclusive call do not appear. A call without a number means that no potency is given here. Active and inactive are the calls of the source. The call rests on the fitted dose curve; in most records, active means well fitted inhibition curve with a large enough effect; inconclusive means small, poorly fitted or top-dose-only effect; inactive means flat fitted curve, though single readings scatter.

Legend:
Assay in all cases: qHTS profiling for inhibitors of Plasmodium falciparum proliferation (AID 504749); further: nearly all actives have a fitted effect of over 60% in size
Conditions in all cases: P. falciparum in erythrocytes, SYBR Green DNA, 72 h; series mostly up to 28.7 µM
[1] = tested on: DIV17
How it was run: (§1)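 Each compound contacts P. falciparum-infected red blood cells for 72 h at 37 C; lysis buffer (Tris, EDTA, saponin, Triton X, SYBR Green I) is added and fluorescence measured next morning; values normalized to controls.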

[2] = tested on: DIV30
How it was run: as §1

[3] = tested on: Dd2
How it was run: as §1

[4] = tested on: ECU
How it was run: as §1

[5] = tested on: FAB9
How it was run: as §1

[6] = tested on: GB4
How it was run: as §1

[7] = tested on: HB3
How it was run: as §1

[8] = tested on: ICS
How it was run: as §1

[9] = tested on: JCK
How it was run: as §1

[10] = tested on: P93_24
How it was run: as §1

[11] = tested on: P94_40
How it was run: as §1

[12] = tested on: PAD
How it was run: as §1

[13] = tested on: PC15
How it was run: as §1

[14] = tested on: PC26
How it was run: as §1

[15] = tested on: PC49
How it was run: as §1

[16] = tested on: SC27B
How it was run: as §1

[17] = tested on: TAB109
How it was run: as §1

[18] = tested on: TAB113
How it was run: as §1

[19] = tested on: TAB165
How it was run: as §1

[20] = tested on: N140
How it was run: as §1
Potency means the concentration at half of the fitted maximal effect.

Row | SMILES | Potency [1] | Potency [2] | Potency [3] | Potency [4] | Potency [5] | Potency [6] | Potency [7] | Potency [8] | Potency [9] | Potency [10] | Potency [11] | Potency [12] | Potency [13] | Potency [14] | Potency [15] | Potency [16] | Potency [17] | Potency [18] | Potency [19] | Potency [20]
1 | CCOC(=O)c1c(C)n(C)c2ccc(O)cc12 | inactive | inactive | inactive | inactive | inactive | inactive | inactive | inactive | inactive | inactive | inactive | inactive | inactive | inactive | inactive | inactive | inactive | inactive | inactive | –
2 | CN1C(C(=O)Nc2ccccn2)=C(O)c2sccc2S1(=O)=O | inactive | inactive | inactive | inactive | inactive | inactive | inactive | inactive | inactive | inactive | inactive | inactive | inactive | inactive | inactive | inactive | inactive | inactive | inactive | inactive
3 | COC(=O)C1=C(C)NC(C)=C(C(=O)OCCCN2CCC(c3ccccc3)(c3ccccc3)CC2)C1c1cccc([N+](=O)[O-])c1 (configuration not stated) | 4.26 µM (active) | 4.78 µM (active) | 3.55 µM (active) | 4.47 µM (active) | – | 1.9 µM (active) | 8.91 µM (active) | 1.41 µM (active) | – | 3.98 µM (active) | 4.47 µM (active) | 10 µM (active) | 11.2 µM (active) | 6.01 µM (active) | – | 3.55 µM (active) | 5.01 µM (active) | 2.51 µM (active) | 2.82 µM (active) | 5.01 µM (active)
4 | CN(C)CCc1c[nH]c2ccc(Cn3cncn3)cc12 | inactive | inactive | inactive | inactive | inactive | inactive | inactive | inactive | inactive | inactive | inactive | inactive | inactive | inactive | inactive | inactive | – | inactive | inactive | inactive
5 | O=C(NCCO[N+](=O)[O-])c1cccnc1 | inactive | inactive | inactive | inactive | inactive | inactive | inactive | inactive | inactive | inactive | inactive | inactive | inactive | inactive | inactive | inactive | inactive | inactive | inactive | inactive
6 | C[Se]CCC(N)C(=O)O (configuration not stated) | inactive | inactive | inactive | inactive | inactive | inactive | inactive | inactive | inactive | inactive | inactive | inactive | inactive | inactive | inactive | inactive | inactive | inactive | inactive | inactive
7 | Cc1cc2c(s1)Nc1ccccc1N=C2N1CCN(C)CC1 | inactive | inactive | inactive | inactive | inactive | – | inactive | inactive | inactive | inactive | inactive | inactive | inactive | – | inactive | inactive | inactive | inactive | inactive | inactive
8 | Nc1ccn([C@@H]2O[C@H](CO)[C@@H](O)C2O)c(=O)n1 (some centres not stated) | inactive | – | inactive | inactive | inactive | inactive | inactive | inactive | inactive | inactive | inactive | inactive | inactive | – | inactive | inactive | inactive | inactive | inactive | inactive
9 | Nc1nc(Cl)nc2c1ncn2[C@H]1C[C@H](O)[C@@H](CO)O1 | – | – | inactive | inactive | inactive | – | inactive | inactive | inactive | inactive | inactive | inactive | inactive | – | inactive | inactive | inactive | inactive | inactive | inactive
10 | O=c1oc2cc(O)ccc2s1 | – | inactive | inactive | inactive | inactive | – | inactive | – | inactive | inactive | inactive | inactive | inactive | inactive | inactive | inactive | inactive | inactive | inactive | inactive
11 | O=C(OC1C[C@H]2CC[C@@H](C1)[N+]21CCCC1)C(O)(c1ccccc1)c1ccccc1 (some centres not stated) | – | 4.78 µM (active) | 0.0891 µM (active) | 5.01 µM (active) | – | 4.26 µM (active) | – | – | inactive | 2.24 µM (active) | 4.47 µM (active) | – | inactive | – | inactive | – | 3.55 µM (active) | – | 3.98 µM (active) | –
12 | CCCCC(CC)COC(=O)C(C#N)=C(c1ccccc1)c1ccccc1 (configuration not stated) | inactive | inactive | – | 8.91 µM (active) | inactive | – | – | – | inactive | – | – | inactive | – | inactive | inactive | 8.91 µM (active) | – | – | 8.91 µM (active) | inactive
13 | Cc1nc(Nc2ncc(C(=O)Nc3c(C)cccc3Cl)s2)cc(N2CCN(CCO)CC2)n1 | 13.5 µM (active) | 13.5 µM (active) | – | – | inactive | 15.1 µM (active) | – | 7.08 µM (active) | inactive | – | – | – | – | – | – | – | inactive | inactive | 12.6 µM (active) | 14.1 µM (active)
14 | CCC[C@@H]1C[C@@H](C(=O)N[C@@H]([C@H]2O[C@H](SC)[C@H](O)[C@@H](O)[C@H]2O)[C@@H](C)O)N(C)C1 | – | – | 0.0089 µM (active) | – | inactive | – | – | – | inactive | – | – | inactive | inactive | – | inactive | – | – | inactive | – | –
15 | Cc1c(C(=O)NN2CCCCC2)nn(-c2ccc(Cl)cc2Cl)c1-c1ccc(Cl)cc1 | 13.5 µM (active) | 12 µM (active) | – | – | – | – | – | 11.2 µM (active) | inactive | 10 µM (active) | 11.2 µM (active) | – | – | 16.9 µM (active) | – | 10 µM (active) | – | – | 10 µM (active) | 8.91 µM (active)
16 | COCCCOc1ccnc(CS(=O)c2nc3ccccc3[nH]2)c1C (configuration not stated) | – | inactive | – | inactive | inactive | inactive | inactive | – | inactive | – | inactive | – | inactive | 19 µM (active) | inactive | inactive | inactive | inactive | – | inactive
